According to PubChem BioAssay (NCATS):
Results filed as inconclusive are left out. Active and inactive are the calls of the source. Unless noted, calls come from the whole dose curve; as a rule, active = well fitted cell-killing curve with a large enough effect; inconclusive = small, poorly fitted or top-dose-only effect; inactive = flat fitted curve, though single readings scatter.

Tests used:
[1] = Cell Viability - LYMP2-019 (AID 973); note: nearly all actives have a fitted effect of over 55% in size
Method in brief: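 AC50 values come from Hill-equation fits of luminescent intracellular ATP (CellTiter-Glo, 30 min, room temperature) following 24 h compound exposure at 37 C. Cells: LYMP2-019 lymphoblastoid line, 2500 per well, in complete culture medium.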

[2] = Cell Viability - LYMP2-021 (AID 974); note: nearly all actives have a fitted effect of over 55% in size
Method in brief: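 AC50 values come from Hill-equation fits to CellTiter-Glo luminescence (ATP content), read after 24 hour compound exposure at 37 C of 2500 LYMP2-021 lymphoblastoid cells/well; tetraoctylammonium bromide as positive control.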

[3] = Cell Viability - LYMP2-023 (AID 975);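 note: cellular ATP measured by luciferase luminescence as viability proxy; series mostly up to about 92 µM; nearly all actives have a fitted effect of over 55% in size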
Method in brief: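 Intracellular ATP, read by CellTiter-Glo luminescence, reports viability after 24 hr compound exposure at 37 C. 2500 lymphoblastoid cells/well (LYMP2-023) seeded 5 hr beforehand; Hill fits give AC50; positive control tetraoctylammonium bromide.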

[4] = Cell Viability - LYMP2-025 (AID 976); note: series mostly up to about 92 µM
Method in brief: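 Cytotoxicity read as loss of intracellular ATP (luciferase luminescence) after 24 h compound treatment at 37 C. Uses LYMP2-025 lymphoblastoid cells in 1536-well format; Hill-equation modelling gives AC50; tetraoctylammonium bromide as positive control.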

[5] = Cell Viability - LYMP2-002 (AID 977); note: series mostly up to about 92 µM
Method in brief: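 In this qHTS viability screen, 2500 human lymphoblastoid cells per well receive compound for 24 hr at 37 C, and luciferase-based ATP luminescence gives the viability signal. Tetraoctylammonium bromide serves as positive control.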

[6] = Cell Viability - LYMP2-006 (AID 978); note: series mostly up to about 92 µM; nearly all actives have a fitted effect of over 60% in size
Method in brief: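 Human lymphoblastoid cells, 2500 per well, were preincubated 5 hr at 37 C, then exposed to compounds for 24 hr at 37 C in complete medium. Viability was read as intracellular ATP by CellTiter-Glo luminescence; AC50 from Hill-equation fits of qHTS concentration-response data.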

[7] = Cell Viability - LYMP2-007 (AID 979);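 note: cells exposed to compound for 24 h before reading; nearly all actives have a fitted effect of over 60% in size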
Method in brief: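 AC50 values come from Hill-equation fits of luminescent intracellular ATP (CellTiter-Glo, 30 min, room temperature) following 24 h compound exposure at 37 C. Cells: LYMP2-007 lymphoblastoid line, 2500 per well, in complete culture medium.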

[8] = Cell Viability - LYMP2-010 (AID 981); note: nearly all actives have a fitted effect of over 55% in size
Method in brief: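 CellTiter-Glo ATP luminescence measured cytotoxicity after 24 h compound exposure at 37 C. LYMP2-010 cells were seeded at 2500/well, with tetraoctylammonium bromide as control; concentration-response curves gave AC50 values by the Hill equation.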

[9] = Cell Viability - LYMP2-012 (AID 982)
[10] = Cell Viability - LYMP2-014 (AID 983); note: series mostly up to about 92 µM; nearly all actives have a fitted effect of over 50% in size
Method in brief: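 Intracellular ATP loss, read by luciferase luminescence, measures acute cytotoxicity after 24 h compound exposure of lymphoblastoid LYMP2-014 cells (2500/well, 37 C). Concentration-response data fitted to the Hill equation for AC50.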

[11] = Cell Viability - LYMP2-016 (AID 984); note: nearly all actives have a fitted effect of over 55% in size
Method in brief: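 Human lymphoblastoid cells (LYMP2-016), 2500/well in complete medium, preincubated 5 hr at 37 C, then compound-treated 24 hr at 37 C. Intracellular ATP read by CellTiter-Glo luminescence after 30 min at room temperature; AC50 from Hill-equation concentration-response fits.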

[12] = Cell Viability - LYMP2-018 (AID 985); note: nearly all actives have a fitted effect of over 50% in size
Method in brief: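 Viability read as CellTiter-Glo luminescence (cellular ATP) after 24 hr compound exposure at 37 C of 2500 LYMP2-018 lymphoblastoid cells/well, pre-plated 5 hr. Hill-equation modelling gave AC50.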

[13] = Cell Viability - LYMP2-020 (AID 986)
Method in brief: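 Cytotoxicity in qHTS format: luminescent ATP readout from CellTiter-Glo after 24 h compound exposure at 37 C in complete medium. LYMP2-020 lymphoblastoid cells were seeded at 2500/well; concentration-response data fitted to the Hill equation for AC50.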

[14] = Cell Viability - LYMP2-022 (AID 987); note: nearly all actives have a fitted effect of over 55% in size
Method in brief: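 Cytotoxicity read as decreased cellular ATP (CellTiter-Glo luminescence, 30 min room temperature) after 24 hours compound exposure of 2500 lymphoblastoid LYMP2-022 cells/well at 37 C. Concentration-response data fitted with standard Hill equation for AC50.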

[15] = Cell Viability - LYMP2-024 (AID 988); note: nearly all actives have a fitted effect of over 60% in size
Method in brief: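 Cytotoxicity was taken as a decrease in ATP (CellTiter-Glo luminescence) after 24 hr compound exposure at 37 C of LYMP2-024 lymphoblastoid cells, 2500 cells/well. Concentration-response data were fitted to the Hill equation to give AC50.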

[16] = Cell Viability - LYMP2-026 (AID 989); note: nearly all actives have a fitted effect of over 50% in size
Method in brief: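 Cytotoxicity read as ATP-dependent luminescence (CellTiter-Glo, 30 min room temperature) after 24 h compound treatment at 37 C. LYMP2-026 lymphoblastoid line seeded at 2500 cells/well; AC50 derived by standard Hill equation.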

[17] = Cell Viability - LYMP1-002 - Assay at 24 hr (AID 993)
Method in brief: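 qHTS cytotoxicity at 24 h: CellTiter-Glo ATP luminescence in lymphoblastoid line LYMP1-002 incubated with compound at 37 °C. Concentration-response modeled with the Hill equation for AC50; tetraoctylammonium bromide served as positive control.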

[18] = Cell Viability - LYMP1-002 - Assay at 40 hr (AID 994); note: nearly all actives have a fitted effect of over 60% in size
Method in brief: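 Cytotoxicity was read as loss of cellular ATP (CellTiter-Glo luminescence) after 40 hr compound exposure at 37 C of 2500 LYMP1-002 lymphoblastoid cells per well. Concentration-response data were fitted with the standard Hill equation to give AC50.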

[19] = qHTS for Inhibitors of the Functional Ribonucleoprotein Complex (vRNP) of Lassa (LASV) Arenavirus: Viability assay - alamar blue signal for LASV Primary Screen (AID 1347083; calls by dose curve; tested in HEK293 reporter line; note: series mostly up to about 57 µM; nearly all actives have a fitted effect of over 80% in size)
[20] = qHTS for Inhibitors of the Functional Ribonucleoprotein Complex (vRNP) of Lymphocytic Choriomeningitis Arenaviruses (LCMV): Viability assay - alamar blue signal for LCMV Primary Screen (AID 1347085; calls by dose curve; tested in HEK293 reporter line; note: series mostly up to about 57 µM; nearly all actives have a fitted effect of over 80% in size)

Measured: Potency

O=Cc1ccccc1
not listed: [19] | [20]
inactive: all other assays above

CCOc1cc(C=O)ccc1O
not listed: [19] | [20]
inactive: all other assays above

COC(=O)c1ccccc1C(=O)OC
not listed: [19] | [20]
inactive: all other assays above

C[N+](C)(C)CC(=O)[O-]
inactive: [19] | [20]

Clc1ccc([C@@H]2C[C@H]3CC[C@@H]2N3)cn1
inactive: [19] | [20]

COC(=O)[C@H]1[C@@H](OC(=O)c2ccccc2)C[C@@H]2CC[C@H]1N2C
inactive: [19] | [20]
